# Unmarked numbers belong to inactive results. Some of the results follow. Calls of active or inactive are those of the source.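 How the source made its calls, unless noted: active means inhibition above a limit from the primary screen, the mean over all compounds plus 3 SD (cut at about 19% in these data); inactive means the rest.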
# Legend:
# [1] = test system: Fam108b (Abhd17b) serine hydrolase [Mus musculus]; test: inhibition of Fam108b (Abhd17b) hydrolase – biochemical, fluorescence polarization, triplicate, counter-screen for RBBP9 inhibitor project, confirmation (AID 1978); conditions: recombinant Fam108b, FP-Rh probe fluorescence polarization; at 9.51 µM; stronger effect = higher value;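 further: 0% = median of active Fam108b wells and 100% = catalytically dead S170A mutant; inhibitors free the probe so polarization falls as inhibition rises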
# [2] = target: Glutathione S-transferase omega-1 (Homo sapiens) (UniProt P78417); test: recombinant GSTO1 blockers, retest – biochemical, fluorescence polarization, triplicate, counter-screen for RBBP9 inhibitor project, confirmation (AID 2176;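 active means inhibition above the primary screen's cutoff, its mean inhibition plus 3 SD, cut at about 35% in these data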;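 further: loss of polarization as inhibitors block binding of rhodamine sulfonate ester activity probe; 0% = GSTO1 with DMSO and 100% = wells lacking GSTO1 enzyme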); conditions: recombinant GSTO1, probe fluorescence polarization; at 5.96 µM; stronger effect = higher value
# [3] = target: Serine protease HTRA1 (Homo sapiens) (UniProt Q92743); test: confirming inhibition of human HTRA1 – biochemical, fluorescence polarization, confirmation (AID 540248;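 active means mean inhibition over three repeats above a set limit taken from the earlier primary screen, cut at about 37% in these data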;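 further: 0% = HTRA1 with DMSO and 100% = wells lacking HTRA1; inhibitors block probe binding so polarization drops and inhibition rises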); conditions: recombinant HTRA1, FP-rhodamine activity-based probe, at 5.96 µM, stronger effect = higher value
# [4] = target: (Lyso)-N-acylphosphatidylethanolamine lipase (Mus musculus) (UniProt Q8VD66); test: mouse ABHD4 hydrolase blockers, triplicate – biochemical, fluorescence polarization, confirmation (AID 720658;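 active means mean inhibition across replicates above the hit cutoff set in the primary screen, cut at about 30% in these data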;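 further: 0% = wild-type ABHD4 with DMSO and 100% = catalytically dead S159A mutant with DMSO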); conditions: purified mABHD4, FP-Rh probe fluorescence polarization; at 8.92 µM; stronger effect = higher value
# [5] = target: Bcl-2-like protein 1 (Homo sapiens) (UniProt Q07817); test: Bcl-xL BH3-peptide displacement, hit confirmation – biochemical, fluorescence polarization, counter-screen for MCL1 inhibitor project (AID 2166;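 active means inhibition above a cutoff equal to the mean inhibition of all tested compounds plus 3 SD, cut at about 30% in these data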); conditions: GST-Bcl-xL / FITC-Bim BH3 peptide FP binding; at 10.9 µM; stronger effect = higher value
# [6] = target: Induced myeloid leukemia cell differentiation protein Mcl-1 (Homo sapiens) (UniProt Q07820); test: MCL1-BIM peptide interaction disruptors – biochemical, fluorescence polarization, triplicate, confirmation (AID 2168;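 active means inhibition above the average of all tested compounds plus 3 SD, cut at about 40% in these data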;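 further: 0% = DMSO wells and 100% = unlabeled Bim-BH3 control peptide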); conditions: GST-MCL1 / FITC-Bim-BH3 fluorescence polarization; at 10.9 µM; stronger effect = higher value
# [7] = target: Toll-like receptor 9 (Homo sapiens) (UniProt Q9NR96); test: disruptors of TLR9 binding to MyD88 – cell-based, CHO, BLA complementation, fluorescence, triplicate, confirmation (AID 540250;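 active means mean inhibition across three repeats above about 21% taken from the earlier screen, limit read from the data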;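 further: blue over green emission ratio reports constitutive TLR9 MyD88 association via BLA complementation; 0% = DMSO vehicle wells and 100% = clavulanate BLA inhibitor wells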); conditions: CCF4 FRET ratio, at 4.98 µM, stronger effect = higher value
# [8] = BLA reporter readout interference – cell-based, fluorescence, artefact control for TLR9-MyD88 binding inhibitor project (AID 540251;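 active means mean inhibition above a 50% cutoff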;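 further: counterscreen of TLR9-MyD88 hits on CMV-driven BLA in CHO-K1 cells; 0% = DMSO alone and 100% = clavulanate blocking BLA; higher means less blue over green ratio so more BLA blockade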); conditions: CHO-BLA cells, CCF4 FRET ratio, at 4.98 µM, stronger effect = higher value
# [9] = CHO cell viability loss – luminescence, single concentration, cytotoxicity control for TLR9-MyD88 binding inhibitor project (AID 588336; in the data active means inhibition above about 11%); conditions: TLR9-MyD88 CHO cells cytotoxicity, at 4.98 µM, stronger effect = higher value
# [10] = suppression of KLF5 promoter-driven luciferase – DLD-1 cells, luminescence, confirmation (AID 1834;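 active means inhibition above a set limit taken from the earlier primary screen, cut at about 63% in these data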;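 further: 0% = DMSO wells and 100% = LY294002 at 200 µM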); conditions: DLD-1 KLF5 promoter firefly luciferase reporter, at 4 µM, stronger effect = higher value
# [11] = IEC-6 intestinal cell killing – luminescence, triplicate, cytotoxicity control for KLF5 inhibitor project (AID 1905; in the data active means inhibition above about 23%;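 further: cells exposed to compounds for 48 hours before viability read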); conditions: IEC-6 rat intestinal cells, viability luminescence; at 4 µM; stronger effect = higher value
# [12] = BSA probe fluorescence interference – biochemical, TAMRA-labeled BSA, counter-screen for TCR-CD3 interaction inhibitor project (AID 652035; in the data active means inhibition above about 23%;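 further: 0% = buffer low control and 100% = reference high control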); conditions: TAMRA-labeled BSA probe fluorescence counterscreen; at 9.4 µM; stronger effect = higher value
# [13] = test system: T-cell receptor (TCR)-CD3 interaction, human; test: blockers of TCR binding to CD3 – biochemical, fluorescence, TAMRA-labeled TCR probe, confirmation (AID 652036; in the data active means inhibition above about 19%); conditions: TAMRA-labeled TCR probe fluorescence binding assay; at 9.4 µM; stronger effect = higher value
# [14] = target: Protein phosphatase methylesterase 1 (Homo sapiens) (UniProt Q9Y570); test: human PME-1 methylesterase inhibition confirmation – biochemical, fluorescence polarization, FP-Rh probe, triplicate (AID 2171;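 active means inhibition above the hit cutoff set in the earlier primary screen, cut at about 27% in these data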;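 further: 0% = enzyme with DMSO and 100% = wells lacking PME-1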); conditions: recombinant PME-1, FP-Rh probe fluorescence polarization; at 5.9 µM; stronger effect = higher value
# [15] = target: Platelet-activating factor acetylhydrolase (Homo sapiens) (UniProt Q13093); test: inhibition of plasma PAF acetylhydrolase – biochemical, fluorescence polarization, human, confirmation (AID 463230;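 active means mean inhibition of the triplicate above the hit cutoff set for the earlier primary screen, cut at about 25% in these data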;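 further: 0% = enzyme with DMSO and 100% = wells lacking pPAFAH enzyme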); conditions: recombinant pPAFAH, FP-Rh probe fluorescence polarization; at 3.39 µM; stronger effect = higher value
# [16] = target: Oxysterols receptor LXR-beta (Homo sapiens) (UniProt P55055); test: nonspecific reporter activation via LXR – cell-based, luminescence, HEK293, H. contortus campaign, counter-screen for hcDAF-12 agonist project, confirmation (AID 743027;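 active means mean percent activation of the reporter above a cutoff set as the average over tested compounds plus their standard deviation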); conditions: HEK293 Gal4-LXR tk-luc reporter, 24 h, at 6.8 µM, stronger effect = higher value, normalized: DMSO 0%, positive control 100%
# [17] = test system: Nuclear hormone receptor DAF-12 (Haemonchus contortus); test: hcDAF-12 luciferase reporter activation, retest – cell-based, luminescence, HEK293, lit1-tk-luc, triplicate, confirmation (AID 743032;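 active means mean activation across triplicate tests above the threshold derived from the earlier primary screen, cut at about 5.5% in these data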;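 further: 0% = DMSO only wells and 100% = 3 µM Δ7-dafachronic acid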); conditions: HEK293 hcDAF-12 lit1-tk-luc reporter, at 6.8 µM, stronger effect = higher value, % of Δ7-dafachronic acid response
# [18] = target: Protein-arginine deiminase type-4 (Homo sapiens) (UniProt Q9UM07); test: protein arginine deiminase 4 blockade, retest – biochemical, fluorescence polarization, confirmation (AID 488796;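 active means mean inhibition across replicates above the hit cutoff set by the earlier primary screen, cut at about 15% in these data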;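 further: inhibitors block active-site labeling by the probe so polarization falls; 0% = PAD4 with probe and DMSO and 100% = probe without PAD4 enzyme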); conditions: recombinant PAD4, RCA probe fluorescence polarization; at 6.36 µM; stronger effect = higher value
# [19] = target: Platelet-activating factor acetylhydrolase IB subunit alpha1 (Homo sapiens) (UniProt Q15102); test: inhibition of PAF acetylhydrolase 1B subunit 3 – biochemical, fluorescence polarization, human, confirmation (AID 493032;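 active means average inhibition over triplicate runs above the hit cutoff set in the earlier primary screen, cut at about 25% in these data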;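 further: 0% = enzyme with DMSO and 100% = wells lacking PAFAH1B3 protein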); conditions: recombinant PAFAH1B3, FP-Rh activity-based probe, at 3.39 µM, stronger effect = higher value
# Chain of Platelet-activating factor acetylhydrolase IB subunit alpha1 (Homo sapiens) (Q15102 whole entry, looked up): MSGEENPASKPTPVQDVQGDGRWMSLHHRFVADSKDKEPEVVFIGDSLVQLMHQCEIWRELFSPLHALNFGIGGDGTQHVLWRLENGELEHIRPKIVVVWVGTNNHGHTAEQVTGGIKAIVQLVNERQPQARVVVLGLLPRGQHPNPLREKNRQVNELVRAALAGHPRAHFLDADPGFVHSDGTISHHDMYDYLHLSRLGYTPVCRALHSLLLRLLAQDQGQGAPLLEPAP
# Chain of Bcl-2-like protein 1 (Homo sapiens) (Q07817 whole entry, looked up): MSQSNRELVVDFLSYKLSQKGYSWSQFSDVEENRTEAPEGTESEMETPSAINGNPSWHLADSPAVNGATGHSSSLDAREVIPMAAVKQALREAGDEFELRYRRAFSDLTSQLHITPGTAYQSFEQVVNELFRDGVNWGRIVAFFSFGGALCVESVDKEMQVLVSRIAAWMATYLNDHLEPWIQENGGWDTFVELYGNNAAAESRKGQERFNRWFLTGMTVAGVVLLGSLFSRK
# Chain of Platelet-activating factor acetylhydrolase (Homo sapiens) (Q13093 whole entry, looked up): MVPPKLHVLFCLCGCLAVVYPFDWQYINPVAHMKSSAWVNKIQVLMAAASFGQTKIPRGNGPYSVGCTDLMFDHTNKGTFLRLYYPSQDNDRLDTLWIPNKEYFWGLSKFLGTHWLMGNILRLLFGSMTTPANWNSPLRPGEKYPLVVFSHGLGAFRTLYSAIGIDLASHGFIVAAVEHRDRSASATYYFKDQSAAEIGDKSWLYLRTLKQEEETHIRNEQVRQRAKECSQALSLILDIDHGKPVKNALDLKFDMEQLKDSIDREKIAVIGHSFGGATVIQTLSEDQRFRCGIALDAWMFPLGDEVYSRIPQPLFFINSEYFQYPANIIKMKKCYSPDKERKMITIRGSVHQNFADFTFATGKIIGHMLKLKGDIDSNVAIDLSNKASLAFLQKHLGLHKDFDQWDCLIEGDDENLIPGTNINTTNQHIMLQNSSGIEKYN
# Chain of Induced myeloid leukemia cell differentiation protein Mcl-1 (Homo sapiens) (Q07820 whole entry, looked up): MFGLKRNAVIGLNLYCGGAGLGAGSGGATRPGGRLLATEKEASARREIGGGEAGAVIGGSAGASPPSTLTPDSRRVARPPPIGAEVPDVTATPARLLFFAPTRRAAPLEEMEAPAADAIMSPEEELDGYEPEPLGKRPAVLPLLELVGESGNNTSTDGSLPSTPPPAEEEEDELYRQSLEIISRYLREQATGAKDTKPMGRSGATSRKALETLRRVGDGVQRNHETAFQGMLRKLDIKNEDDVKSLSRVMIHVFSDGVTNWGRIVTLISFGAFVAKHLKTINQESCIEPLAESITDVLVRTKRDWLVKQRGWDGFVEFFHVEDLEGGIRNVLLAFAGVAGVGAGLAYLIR
# Chain of (Lyso)-N-acylphosphatidylethanolamine lipase (Mus musculus) (Q8VD66 whole entry, looked up): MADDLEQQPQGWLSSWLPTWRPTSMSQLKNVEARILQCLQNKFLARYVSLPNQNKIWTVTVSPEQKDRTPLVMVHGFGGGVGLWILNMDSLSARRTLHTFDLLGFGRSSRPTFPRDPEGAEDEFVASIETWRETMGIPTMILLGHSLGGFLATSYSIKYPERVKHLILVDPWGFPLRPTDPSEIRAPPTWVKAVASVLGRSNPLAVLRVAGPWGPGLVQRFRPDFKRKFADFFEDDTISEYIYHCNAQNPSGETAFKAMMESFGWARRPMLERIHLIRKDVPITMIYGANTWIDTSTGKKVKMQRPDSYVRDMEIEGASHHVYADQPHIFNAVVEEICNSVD
# Chain of Protein phosphatase methylesterase 1 (Homo sapiens) (Q9Y570 whole entry, looked up): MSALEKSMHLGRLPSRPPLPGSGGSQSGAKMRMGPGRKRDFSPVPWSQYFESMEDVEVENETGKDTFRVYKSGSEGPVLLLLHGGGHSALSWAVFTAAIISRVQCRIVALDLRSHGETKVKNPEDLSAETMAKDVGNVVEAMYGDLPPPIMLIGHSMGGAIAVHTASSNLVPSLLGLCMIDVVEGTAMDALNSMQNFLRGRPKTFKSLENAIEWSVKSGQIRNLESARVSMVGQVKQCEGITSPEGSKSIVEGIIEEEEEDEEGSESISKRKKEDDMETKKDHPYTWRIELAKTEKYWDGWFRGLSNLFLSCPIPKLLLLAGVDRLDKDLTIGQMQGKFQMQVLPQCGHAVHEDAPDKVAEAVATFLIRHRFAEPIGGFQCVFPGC
# Chain of Glutathione S-transferase omega-1 (Homo sapiens) (P78417 whole entry, looked up): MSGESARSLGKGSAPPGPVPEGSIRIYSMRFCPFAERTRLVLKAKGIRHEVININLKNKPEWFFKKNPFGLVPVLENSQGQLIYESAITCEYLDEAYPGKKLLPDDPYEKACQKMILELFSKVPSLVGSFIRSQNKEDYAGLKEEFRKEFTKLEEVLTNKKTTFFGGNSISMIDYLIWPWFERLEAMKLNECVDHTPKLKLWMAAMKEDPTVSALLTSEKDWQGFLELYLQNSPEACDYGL
# Chain of Oxysterols receptor LXR-beta (Homo sapiens) (P55055 whole entry, looked up, the tested form may be a part): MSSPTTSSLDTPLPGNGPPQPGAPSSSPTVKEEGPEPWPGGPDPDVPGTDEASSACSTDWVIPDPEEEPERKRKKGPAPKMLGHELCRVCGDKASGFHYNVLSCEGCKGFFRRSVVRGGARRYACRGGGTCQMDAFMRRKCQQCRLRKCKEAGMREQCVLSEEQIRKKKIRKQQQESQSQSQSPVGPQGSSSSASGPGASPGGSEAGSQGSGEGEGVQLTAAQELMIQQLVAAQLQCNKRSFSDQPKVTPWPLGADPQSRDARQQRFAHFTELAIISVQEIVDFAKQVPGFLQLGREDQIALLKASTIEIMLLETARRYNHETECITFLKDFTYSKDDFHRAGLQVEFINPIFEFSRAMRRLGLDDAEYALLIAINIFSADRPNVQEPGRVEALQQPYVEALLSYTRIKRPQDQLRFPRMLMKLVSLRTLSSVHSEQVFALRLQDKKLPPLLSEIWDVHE
# Chain of Toll-like receptor 9 (Homo sapiens) (Q9NR96 whole entry, looked up): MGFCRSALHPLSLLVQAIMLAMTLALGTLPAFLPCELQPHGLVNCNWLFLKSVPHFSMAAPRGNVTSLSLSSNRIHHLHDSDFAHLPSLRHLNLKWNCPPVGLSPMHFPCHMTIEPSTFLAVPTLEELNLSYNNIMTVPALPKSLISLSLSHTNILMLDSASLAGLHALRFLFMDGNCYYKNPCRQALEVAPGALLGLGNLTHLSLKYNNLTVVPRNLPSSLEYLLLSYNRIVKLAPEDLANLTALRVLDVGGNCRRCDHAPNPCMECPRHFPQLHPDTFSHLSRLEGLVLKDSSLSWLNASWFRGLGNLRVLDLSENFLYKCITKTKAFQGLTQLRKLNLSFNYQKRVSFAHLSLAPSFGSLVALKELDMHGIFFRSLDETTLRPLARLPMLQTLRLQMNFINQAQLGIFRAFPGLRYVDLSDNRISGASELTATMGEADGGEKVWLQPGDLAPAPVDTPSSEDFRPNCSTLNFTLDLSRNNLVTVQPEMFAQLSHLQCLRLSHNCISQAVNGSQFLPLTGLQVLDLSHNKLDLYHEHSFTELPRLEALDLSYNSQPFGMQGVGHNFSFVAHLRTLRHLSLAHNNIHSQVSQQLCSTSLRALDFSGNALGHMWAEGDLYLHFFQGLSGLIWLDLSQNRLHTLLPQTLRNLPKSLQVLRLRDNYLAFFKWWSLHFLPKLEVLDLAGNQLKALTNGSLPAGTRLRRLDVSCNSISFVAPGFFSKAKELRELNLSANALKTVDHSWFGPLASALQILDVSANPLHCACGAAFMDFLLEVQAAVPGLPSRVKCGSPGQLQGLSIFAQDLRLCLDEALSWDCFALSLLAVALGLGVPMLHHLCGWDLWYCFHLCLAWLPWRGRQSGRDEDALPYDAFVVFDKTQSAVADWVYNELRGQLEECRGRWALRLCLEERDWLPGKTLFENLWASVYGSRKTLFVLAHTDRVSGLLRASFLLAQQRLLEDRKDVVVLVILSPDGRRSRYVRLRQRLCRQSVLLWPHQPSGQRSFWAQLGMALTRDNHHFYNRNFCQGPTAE
# Chain of Protein-arginine deiminase type-4 (Homo sapiens) (Q9UM07 whole entry, looked up): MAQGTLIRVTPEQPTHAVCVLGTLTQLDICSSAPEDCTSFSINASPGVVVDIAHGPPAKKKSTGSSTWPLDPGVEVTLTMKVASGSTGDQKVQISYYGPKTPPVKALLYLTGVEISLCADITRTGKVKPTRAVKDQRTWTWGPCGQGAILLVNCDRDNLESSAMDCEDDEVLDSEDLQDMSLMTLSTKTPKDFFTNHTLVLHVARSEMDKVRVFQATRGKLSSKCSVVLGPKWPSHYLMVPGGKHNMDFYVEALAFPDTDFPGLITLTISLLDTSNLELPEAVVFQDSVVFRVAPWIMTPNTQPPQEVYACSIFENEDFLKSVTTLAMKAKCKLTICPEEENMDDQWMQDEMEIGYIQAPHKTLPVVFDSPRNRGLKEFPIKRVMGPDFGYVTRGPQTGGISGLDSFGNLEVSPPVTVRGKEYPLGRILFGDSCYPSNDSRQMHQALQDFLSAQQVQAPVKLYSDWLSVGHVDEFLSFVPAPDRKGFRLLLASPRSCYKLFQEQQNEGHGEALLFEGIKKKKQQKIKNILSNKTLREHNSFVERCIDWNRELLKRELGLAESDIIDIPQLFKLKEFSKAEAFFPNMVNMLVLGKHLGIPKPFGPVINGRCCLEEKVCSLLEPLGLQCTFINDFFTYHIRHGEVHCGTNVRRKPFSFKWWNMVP
smiles,measurement,setting,value
Clc1ccccc1CSc1nnc(-c2ccco2)c(-c2ccco2)n1,inhibition,[1],1%
same,inhibition,[2],23.6%
same,inhibition,[3],2.03%
same,inhibition,[4],27.6%
O=C(COC(=O)Cn1cnc2ccccc21)Nc1cccc2c1C(=O)c1ccccc1C2=O,inhibition,[5],88.4% (active)
same,inhibition,[6],73.3% (active)
Cc1ccc(C2Nc3cccc4cccc(c34)N2)cc1,inhibition,[5],13.9%
same,inhibition,[6],13.8%
COc1ccc(-c2csc(NC(=O)COC(=O)Cc3ccc(Cl)cc3Cl)n2)cc1,inhibition,[1],3.19%
Cc1cccc2cc3c(N)c(C(=O)N4CCCc5ccccc54)sc3nc12,inhibition,[1],4.65%
same,inhibition,[7],15.4%
same,inhibition,[8],12.7%
same,inhibition,[9],33.7% (active)
COc1ccc2nc(Nc3nc4cc5c(cc4s3)OCCO5)sc2c1,inhibition,[1],-9.21%
CN(NC(=O)c1ccccc1F)c1nc(C(F)(F)F)nc2ccccc12,inhibition,[10],77% (active)
same,inhibition,[11],59.6% (active)
same,inhibition,[12],4.94%
same,inhibition,[13],2.71%
COc1ccc(-c2onc3ccc(C(C)=O)cc23)cc1,inhibition,[5],172% (active)
C/C(=N\Nc1cccc(C(=O)O)c1)c1ccc2c(c1)Nc1ccccc1S2,inhibition,[1],26.1% (active)
CC[N+](C)(CC)CCC[n+]1c(-c2ccccc2)c2cc(N)ccc2c2ccc(N)cc21,inhibition,[1],61.8% (active)
same,inhibition,[2],85.8% (active)
C1=C(N2CCOCC2)/C(=C/c2nc3ccccc3[nH]2)CC1,inhibition,[5],55.3% (active)
same,inhibition,[6],63% (active)
N/C(=N\OC(=O)CCc1ccccc1)c1ccc(Cl)cc1,inhibition,[5],1.43%
same,inhibition,[6],-0.05%
COc1ccc(/C=C/C(=O)OCC(=O)Nc2cccc(Oc3ccccc3)c2)c(OC)c1,inhibition,[1],47.3% (active)
O=C(NNc1c2ccccc2nc2ccccc12)c1cc2ccccc2cc1O,inhibition,[1],51.3% (active)
same,inhibition,[14],-6.46%
same,inhibition,[4],41% (active)
c1ccc(CSc2nnc(-c3ccco3)c(-c3ccco3)n2)cc1,inhibition,[1],1.53%
same,inhibition,[5],13.9%
same,inhibition,[6],59.9% (active)
same,inhibition,[2],33.6%
same,inhibition,[15],33.6% (active)
O=C(NC1CC1)c1ccc(-c2ccccc2)cc1,inhibition,[1],-4.72%
Nc1ccc2nn(-c3ccc(Cl)cc3)nc2c1,inhibition,[10],-145%
same,inhibition,[11],4.57%
same,activation,[16],1.78%
same,activation,[17],9.23% (active)
COc1cccc(C2Nc3cccc4cccc(c34)N2)c1,inhibition,[1],12.6%
O=C(CCn1c(SCC(=O)c2ccccc2)nc2ccccc2c1=O)NCc1ccc(F)cc1,inhibition,[1],-13.1%
same,inhibition,[18],-0.06%
Cc1cccc(-c2nc(Nc3ccc(O)cc3)c3ccccc3n2)c1,inhibition,[1],17.7%
same,inhibition,[14],-0.9%
Cc1[nH]n(C(N)=S)c(=O)c1N=Nc1ccc(Cl)cc1Cl,inhibition,[1],22.4% (active)
COc1ccc(NS(=O)(=O)c2cc(NC(=O)CC(=O)c3ccc([N+](=O)[O-])cc3)ccc2C)cc1,inhibition,[1],44.3% (active)
same,inhibition,[14],-1.55%
same,inhibition,[3],28.7%
O=C(Nc1ccc(-c2csc(Nc3cccc(C(F)(F)F)c3)n2)cc1)c1cccc(C(F)(F)F)c1,inhibition,[1],33.6% (active)
Cc1ccc(NS(=O)(=O)c2ccc(N/N=C/c3ccccc3OCC(=O)O)c([N+](=O)[O-])c2)c(C)c1,inhibition,[1],17.7%
same,inhibition,[14],74.8% (active)
same,inhibition,[15],84.3% (active)
same,inhibition,[3],50.2% (active)
COc1ccc(-c2nc(CS(=O)CC(=O)NCc3ccccn3)c(C)o2)cc1 (stereo not drawn),inhibition,[1],23.4% (active)
same,inhibition,[5],96.8% (active)
same,inhibition,[6],125% (active)
Cc1nc(NC(=O)c2cccc(Cl)c2)sc1-c1csc(Nc2cccc(Cl)c2)n1,inhibition,[1],9.74%
C/C(=C\c1ccco1)C1Nc2cccc3cccc(c23)N1,inhibition,[1],26.3% (active)
Oc1ccc(C2Nc3cccc4cccc(c34)N2)cc1,inhibition,[1],14.4%
same,inhibition,[14],12.9%
O=C(N/N=C/c1sc(N2CCCCC2)nc1-c1cccs1)c1cccnc1,inhibition,[1],9.2%
same,inhibition,[19],12.7%
same,inhibition,[3],58.4% (active)
CN(C)c1ccc(Nc2c3c4c(cccc4n(C)c2=O)C(=O)c2ccccc2-3)cc1,inhibition,[5],80.1% (active)
same,inhibition,[6],91.2% (active)
CCCCC(=O)Nc1nc(C)c(-c2csc(Nc3ccc(Cl)cc3)n2)s1,inhibition,[1],8.42%
O=[N+]([O-])c1cc(Cl)cc(/C=N/NC(=S)Nc2cc(S(=O)(=O)N3CCOCC3)ccc2Cl)c1O,inhibition,[1],46.8% (active)
same,inhibition,[5],24.4%
same,inhibition,[6],42.4% (active)
same,inhibition,[3],125% (active)
same,inhibition,[12],-14.9%
same,inhibition,[13],38.1% (active)
same,inhibition,[4],77.1% (active)
COc1ccc(OC)c(Nc2nc(-c3ccc(O)c(O)c3)cs2)c1,inhibition,[1],-20.9%
same,inhibition,[2],2.96%
same,inhibition,[15],50.8% (active)
Oc1oc(-c2ccccc2Br)nc1/C=N/c1ccccn1,inhibition,[1],68.7% (active)
COC(=O)CSc1nccc(-c2cccs2)n1,inhibition,[1],-1%
Cc1ccc(-c2nc3c(cnn3-c3ccccc3)c(=O)o2)cc1,inhibition,[1],16.2%
Cc1ccc(C2C3=C(Nc4[nH]n(-c5ccccc5)c(=O)c42)c2ccccc2C3=O)cc1 (stereo not drawn),inhibition,[1],56.8% (active)
Cc1ccc(C(=O)O)cc1-c1ccc(/C=C2\SC(=O)N(CC(=O)Nc3ccc4c(c3)OCO4)C2=O)o1,inhibition,[5],18.5%
same,inhibition,[6],60.8% (active)
CCOC(=O)c1cc2n(c1N)-c1ccccc1C2=O,inhibition,[5],91.1% (active)
same,inhibition,[6],106% (active)
COC(=O)c1cc(OCC(=O)NC2CCCc3ccccc32)cc(C(=O)OC)c1 (stereo not drawn),inhibition,[5],16.3%
same,inhibition,[6],28.4%
O=C(C1=C(O)C(=O)N(c2ncccn2)C1c1cccs1)c1ccco1 (stereo not drawn),inhibition,[5],59.5% (active)
same,inhibition,[6],88.2% (active)
CCCn1c(O)c(CN2CCCC(C)C2)c(C)c(C#N)c1=O (stereo not drawn),inhibition,[5],36.2% (active)
same,inhibition,[6],39.3%
O=C1c2ccccc2C(=O)c2c1cccc2N1CCN(CCO)CC1,inhibition,[5],43.9% (active)
same,inhibition,[6],58.3% (active)
